Test results as given in PubChem BioAssay.

Each compound was assayed against ATP-binding cassette sub-family B member 6 (Homo sapiens) (UniProt Q9NP58) (assay: blockers of ABCB6-driven porphyrin uptake – K562-ABCB6 cells, flow cytometry, validation set, pilot screen (AID 588550;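 note: 0% = DMSO wells and 100% = benzethonium chloride 70 µM positive control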)). Conditions: K562-ABCB6 porphyrin accumulation, 1 h, at 10 µM, stronger effect = higher value;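 active = inhibition above the screen-wide mean plus 3 SD, about 51%; inactive = the rest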.
Chain of ATP-binding cassette sub-family B member 6 (Homo sapiens) (Q9NP58 whole entry, looked up): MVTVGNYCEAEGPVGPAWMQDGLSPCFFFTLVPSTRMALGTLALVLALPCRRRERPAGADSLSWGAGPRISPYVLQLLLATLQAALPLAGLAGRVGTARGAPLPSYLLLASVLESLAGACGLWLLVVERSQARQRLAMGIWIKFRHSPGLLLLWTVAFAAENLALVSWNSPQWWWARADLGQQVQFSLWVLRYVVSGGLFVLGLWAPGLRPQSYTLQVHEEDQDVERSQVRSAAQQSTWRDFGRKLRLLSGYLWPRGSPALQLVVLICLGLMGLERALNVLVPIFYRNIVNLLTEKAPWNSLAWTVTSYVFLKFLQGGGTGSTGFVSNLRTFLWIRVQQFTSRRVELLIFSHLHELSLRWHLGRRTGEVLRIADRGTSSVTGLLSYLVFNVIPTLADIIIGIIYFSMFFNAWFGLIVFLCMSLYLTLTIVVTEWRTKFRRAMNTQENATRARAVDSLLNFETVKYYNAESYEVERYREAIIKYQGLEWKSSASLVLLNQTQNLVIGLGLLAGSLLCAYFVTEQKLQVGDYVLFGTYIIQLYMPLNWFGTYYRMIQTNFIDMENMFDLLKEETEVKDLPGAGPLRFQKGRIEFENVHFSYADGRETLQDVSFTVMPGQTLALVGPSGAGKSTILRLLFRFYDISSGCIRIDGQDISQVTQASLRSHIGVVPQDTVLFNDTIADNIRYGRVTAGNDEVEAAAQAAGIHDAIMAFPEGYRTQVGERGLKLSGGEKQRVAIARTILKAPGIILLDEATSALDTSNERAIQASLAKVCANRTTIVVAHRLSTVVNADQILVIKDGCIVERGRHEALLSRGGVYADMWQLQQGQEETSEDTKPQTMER

inhibition, inactive:
CC(C)(C)C(=O)NC(=S)Nc1sc2c(c1C(N)=O)CCC2 4%
Cc1cc(C(=O)NC(CC(C)C)C(=O)O)cc(C)c1[N+](=O)[O-] (stereo unspecified) 17%
CCS(=O)(=O)Nc1cc(OC)c(OC)cc1Cc1nccc2cc(OC)c(OC)cc12 0%
CCn1c(O)c(/C=C2\C=Nc3ccccc32)sc1=O 4%
O=C(C1CCCCC1)N1CC(=O)N2CCc3ccccc3C2C1 (stereo unspecified) 3%
CCn1cc(C(=O)O)c(=O)c2cc(F)c(N3CCNCC3)cc21 2%
COc1cccc(N2CC34C=CC(O3)C(C(=O)O)C4C2=O)c1 (stereo unspecified) 3%
CC(=O)NCCCC(=O)NC(CCC(=O)OCc1ccccc1)C(=O)OCc1ccccc1 (stereo unspecified) 2%
Cn1cc(CN(CCO)Cc2cccs2)c(-c2cccc(Cl)c2)n1 5%
COc1ccc(C(=O)NC(=O)NC2(C(Cl)(Cl)Cl)OCCO2)cc1 9%
CC(=O)c1c(C)[nH]c(C(=O)OCc2ccccc2)c1C 1%
C=CCN1C(=O)c2oc3ccccc3c(=O)c2C1c1ccc(O)c(OC)c1 (stereo unspecified) 0%
CC(=O)CCc1oc2ccccc2c1-c1ccccc1 7%
COc1cc(OC)c(C(=O)CCCN2CCCC2)c(OC)c1 10%
CC(=O)OCC(=O)[C@@]1(OC(C)=O)[C@@H](C)C[C@H]2[C@@H]3C[C@H](F)C4=CC(=O)C=C[C@]4(C)[C@@]3(F)[C@@H](O)C[C@@]21C -2%
Cc1nnc(SCC(=O)N2CCCC(C(=O)c3ccc(Cl)cc3)C2)o1 (stereo unspecified) 3%
